In PubChem BioAssay AID1159580 (chemical genetic matrix, 2015):
Where “and” joins values, the source holds several entries; their conditions need not be identical. Equal entries are not always repeated. Screen size: about 5,500 compounds; about 2,000 (36%) were called active. Roughly 18% stayed inconclusive and do not appear here. Rule as the data show it: active = normalized growth mostly below about 0.91 (no sharp cut-off); inconclusive = no clear call, values can overlap the other calls; inactive = mostly above about 0.92. The list shows a part of the results.

Assay: chemical genetic growth profiling, strain panel (AID 1159580);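 also: tested at 20 µM; growth read once vehicle control cultures reached saturation at 30 °C; 1 = growth at the plate median or of vehicle wells; lower values mean less growth of the strain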
Conditions: S. cerevisiae deletion strains, growth OD

Measured: normalized growth

NCCc1ccc(O)c(O)c1
inactive: locus YAL013W, strain DEP1, active compounds read low 1 and 0.968 | locus YAL021C, strain ccr4, active compounds read low 1.01 | locus YAL026C, strain drs2, active compounds read low 1 | locus YAL030W, strain snc1, active compounds read low 1.01 | locus YAL040C, strain CLN3, active compounds read low 0.983 | locus YBL061C, strain skt5, active compounds read low 0.998 | locus YBR009C, strain hhf1, active compounds read low 0.978 | locus YBR021W, strain FUR4, active compounds read low 0.999 | locus YBR023C, strain chs3, active compounds read low 1 | locus YBR171W, strain sec66, active compounds read low 0.997 | locus YBR229C, strain ROT2, active compounds read low 1 | locus YBR231C, strain swc5, active compounds read low 0.997 | locus YBR279W, strain paf1, active compounds read low 1 | locus YCL011C, strain gbp2, active compounds read low 0.981 | locus YCL016C, strain dcc1, active compounds read low 0.991 | locus YCL029C, strain bik1, active compounds read low 0.965 | locus YCL061C, strain MRC1 (second series), active compounds read low 0.997 | locus YCL061C, strain MRC1, active compounds read low 0.987 | locus YCL069W, strain vba3, active compounds read low 0.981 | locus YCR088W, strain abp1, active compounds read low 0.995 | locus YDL005C, strain med2, active compounds read low 1 | locus YDL035C, strain GPR1, active compounds read low 1.01 | locus YDL040C, strain nat1, active compounds read low 1.01 | locus YDL074C, strain BRE1, active compounds read low 0.978 | locus YDL101C, strain DUN1, active compounds read low 0.988 | locus YDL134C, strain PPH21, active compounds read low 1.04 | locus YDL185W, strain tfp1, active compounds read low 0.979 | locus YDL192W, strain arf1, active compounds read low 0.995 | locus YDR001C, strain nth1, active compounds read low 1 | locus YDR069C, strain doa4, active compounds read low 0.999 | locus YDR101C, strain arx1, active compounds read low 1.01 | locus YDR137W, strain rgp1, active compounds read low 1.03 | locus YDR150W, strain NUM1, active compounds read low 0.992 | locus YDR159W, strain sac3, active compounds read low 1.03 | locus YDR162C, strain NBP2, active compounds read low 1 | locus YDR195W, strain ref2 1.01 | locus YDR297W, strain sur2, active compounds read low 1 | locus YDR318W, strain mcm21, active compounds read low 0.988 | locus YDR334W, strain swr1, active compounds read low 0.996 | locus YDR335W, strain msn5, active compounds read low 1.01 | locus YDR363W, strain ESC2, active compounds read low 0.998 | locus YDR388W, active compounds read low 1 | locus YDR392W, strain spt3, active compounds read low 0.993 | locus YDR502C, strain sam2, active compounds read low 0.998 | locus YEL003W, strain gim4, active compounds read low 0.977 | locus YEL037C, strain rad23, active compounds read low 1 | locus YEL061C, strain CIN8 (second series), active compounds read low 1.02 | locus YEL061C, strain CIN8, active compounds read low 0.997 | locus YER002W, strain NOP16, active compounds read low 1.01 | locus YER015W, strain faa2, active compounds read low 1.02 | locus YER016W, strain bim1, active compounds read low 1 | locus YER110C, active compounds read low 0.984 | locus YER111C, strain swi4, active compounds read low 0.993 | locus YER155C, strain BEM2 (second series), active compounds read low 1 | locus YER155C, strain BEM2, active compounds read low 1 | locus YER167W, strain BCK2, active compounds read low 0.995 | locus YFR010W, strain ubp6, active compounds read low 0.984 | locus YGL078C, strain dbp3, active compounds read low 1 | locus YGL086W, strain mad1, active compounds read low 0.998 | locus YGL167C, strain pmr1, active compounds read low 1.02 | locus YGL173C, strain kem1, active compounds read low 0.98 | locus YGL227W, strain vid30, active compounds read low 1 | locus YGL240W, strain doc1, active compounds read low 1.01 | locus YGL248W, strain PDE1, active compounds read low 0.961 | locus YGL253W, strain hxk2, active compounds read low 0.989 | locus YGR135W, strain pre9, active compounds read low 0.95 | locus YGR229C, strain SMI1, active compounds read low 1.02 | locus YGR252W, strain gcn5, active compounds read low 1.01 | locus YHR013C, strain ard1, active compounds read low 0.993 | locus YHR027C, strain rpn1, active compounds read low 1 | locus YHR030C, strain SLT2, active compounds read low 1 and 1.04 and 1.03 | locus YHR079C, strain IRE1 (second series), active compounds read low 0.994 | locus YHR079C, strain IRE1, active compounds read low 1.03 and 1.04 | locus YHR094C, strain hxt1, active compounds read low 0.996 | locus YHR129C, strain ARP1, active compounds read low 1.01 | locus YHR142W, strain chs7, active compounds read low 1 | locus YHR200W, strain rpn10, active compounds read low 0.994 | locus YIL066C, strain RNR3, active compounds read low 0.987 | locus YIL073C, strain SPO22, active compounds read low 0.891 | locus YIL125W, strain kgd1, active compounds read low 1 | locus YIR030C, strain dcg1, active compounds read low 0.982 | locus YJL092W, strain hpr5, active compounds read low 1.01 | locus YJL095W, strain BCK1 (second series), active compounds read low 1.01 | locus YJL095W, strain BCK1, active compounds read low 0.972 and 1.03 | locus YJL115W, strain asf1, active compounds read low 1.01 | locus YJL129C, strain trk1, active compounds read low 0.998 | locus YJL134W, strain LCB3, active compounds read low 1 | locus YJL154C, strain vps35, active compounds read low 1.01 | locus YJL164C, strain tpk1, active compounds read low 1.01 | locus YJL166W, strain qcr8, active compounds read low 1 | locus YJL168C, strain set2, active compounds read low 1.01
